# Bioassay records (PubChem BioAssay)
# HIF act: HIF pathway transcriptional activation; U2OS HRE-luciferase reporter, luminescence; normalized: DMSO 0%, desferrioxamine 100%; AID 1910; 300,000 tested, 0.32% active; activation, % at 7.5 µM (by protocol);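 active means mean activation of at least 10% of the iron chelator positive control signal, with at least half of replicates also reaching 10%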
# HSF1 activator: increases HSF-1 driven luciferase reporter signal; NIH3T3-HGL HSF-1 luciferase reporter, MG132, 8 h; 100% = twice DMSO control signal; activation, % at 9 µM; 300,000 tested, 1.7% active; AID 504408;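 active means mean replicate activation of at least 50% with a set share of replicates each reaching 50%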;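 further: 0% = median of the neutral control wells and 100% = twice that signal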
# HSF1 inh: HSF1 inhibition; NIH3T3-HGL HSE-luciferase, MG132-induced, luminescence 8 h; active compounds read low; activity change, negative = inhibition, % at 7.5 µM (by protocol); 300,000 tested, 0.77% active;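 active means more than half of replicate wells show activity change below -50%, luminescence cut by over half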;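 further: luciferase reports HSF-1 transcriptional activity via heat shock element; 0% = median of DMSO wells and -100% = zero luminescence signal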
# ARNT-TACC3 inh: disruptors of human ARNT/TACC3 interaction; 390,000 tested, 0.66% active; AlphaScreen His-ARNT PAS-B/GST-TACC3 binding, luminescence; TACC3 fragment carries E629A point mutation; inhibition, % at 9.99 µM;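 active means mean inhibition of replicates at least 50% and at least half of replicates each reaching 50%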;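 further: 0% = complete ARNT plus TACC3 wells and 100% = ARNT alone without TACC3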
# HSP90 inh: blocks HSP90-mediated luciferase refolding in reticulocyte lysate | Rabbit reticulocyte lysate, luciferase refolding luminescence, 3 h | inhibition, % at 5.6 µM | AID 1789 | 290,000 tested, 0.91% active;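 active means inhibition above the screen-wide mean plus 3 SD, computed separately per campaign, cut at about 16% in these data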;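 further: 0% = DMSO wells and 100% = 60 µM geldanamycin wells; inhibitors lower the luminescence because luciferase stays unfolded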
# * = called active by the depositor; / = no result shown. Sampled rows, rich in hits. Any-hit rate of the full collection: about 3.1%.
SMILES,HIF act,HSF1 activator,HSF1 inh,ARNT-TACC3 inh,HSP90 inh
CC(C)c1ccc(/C=C/C(=O)n2nnc3ccccc32)cc1,1,83*,47,2,0
O=C(Cc1ccccn1)NCC[C@@H]1CC[C@@H](NS(=O)(=O)c2ccc(F)cc2)[C@H](CO)O1,/,/,/,17,/
COc1ccc(NC(=O)CSc2nnc(C)c(=O)n2N)cc1,0,2,-6,-1,0
CC(=O)OCC1OC(Sc2cccc3cccnc23)C(OC(C)=O)C(OC(C)=O)C1OC(C)=O (configuration not stated),-1,-2,4,68*,-2
O=C(c1cnccn1)N(Cc1ccco1)C1(C(=O)NC2CCCC2)CCCCC1,0,0,3,0,4
c1ccc2sc(Sc3ncnc4sccc34)nc2c1,0,329*,235,3,-3
c1ccc(Cn2nnnc2C(c2cccs2)N2CCc3ccccc3C2)cc1 (configuration not stated),2,177*,135,-2,6
Cc1cccc(NC(=O)C2SC(=Nc3c(C)cccc3C)C(C(=O)N3CCOCC3)=C2N)c1 (configuration not stated),-1,-71,-72*,6,1
c1cc2c(cc1C1CCCN1)OCCCO2 (configuration not stated),-39,-77,-71*,-12,4
Cc1cccc(S(=O)(=O)N2C[C@H](O)COC[C@H]3O[C@H](CC(=O)Nc4ccccc4)CC[C@@H]32)c1,/,/,/,0,/
COc1ccc2[nH]c(=O)c(CN(C(=O)COc3ccccc3)C(C)C)cc2c1,0,64*,34,0,-1
COc1ccc(NC(=O)Nc2ccc3c(c2)C(=O)N([C@H](C)CO)C[C@H](C)[C@H](CN(C)S(=O)(=O)c2cccs2)OCCCC[C@H](C)O3)cc1,/,/,/,5,/
Nc1ccc(S(=O)(=O)NNC(=O)C(=O)NNc2ccccn2)cc1,0,33,8,74*,2
CCOC(=O)c1c(-c2ccc(C)o2)csc1NC(=S)NC(=O)c1cccs1,0,6,2,-4,-1
COc1cccc(/C=C2\CCc3ccccc3C2=O)c1,2,11,13,-2,8
Cc1ccc(NCc2ccccc2O)cc1C,1,22,16,-1,-3
CCCCn1nc(C(=O)Nc2nc3c(s2)CCCC3)c2ccccc2c1=O,0,-25,-12,2,0
Clc1ccc(CO/N=C/c2c(-c3ccccc3)nc3n2CCS3)c(Cl)c1,0,74*,30,0,-3
CCN(CC)S(=O)(=O)c1ccc(N2CCc3ccccc3C2)nc1,1,73*,54,8,2
Cc1nn(Cc2ccccc2Cl)c(Cl)c1C(=O)NCCc1ccccc1,2,61*,41,1,-1
CC(C)NC(=O)Nc1ccc2c(c1)C(=O)N(C)[C@H]1CC[C@H](CC(=O)NCC(F)(F)F)O[C@H]1CO2,/,/,/,-5,/
CCCN(C)C[C@@H]1Oc2ncc(-c3cccc(C#N)c3)cc2C(=O)N([C@H](C)CO)C[C@H]1C,/,/,/,-4,/
CCC(=O)Nc1ccc2c(c1)C(=O)N(C)C[C@H](OC)[C@@H](C)CN(Cc1ccccn1)[C@@H](C)CO2,/,/,/,-9,/
COC(=O)Nc1nnc(Cc2ccc(OC)cc2)s1,40*,0,0,-2,4
CS(=O)(=O)c1ccc(NC(=O)c2ccc3c(c2)S(=O)(=O)N=C2CCCCCN23)cc1,0,-65,-54*,1,/
SMILES,HIF act,HSF1 activator,HSF1 inh,ARNT-TACC3 inh,HSP90 inh
NC(=O)c1ccc(NC(=O)CC23CC4CC(CC(Br)(C4)C2)C3)cc1,0,76*,36,/,3
CO[C@H]1CN(C)C(=O)c2ccc(NC(=O)C3CCCC3)cc2OC[C@H](C)N(C(C)=O)C[C@H]1C,/,/,/,4,/
COc1ccc(Cn2c(CCC(=O)Nc3ccc(C)cc3)nc3cccnc32)cc1,-15,54*,29,0,-1
CCOc1cc(C(c2c(C)[nH][nH]c2=O)c2c(C)[nH][nH]c2=O)cc(Br)c1OC,-1,-76,-69*,7,-2
COc1ccccc1N1CCN(Cc2cc(=O)c(OCC(=O)Nc3ccccc3)co2)CC1,-1,10,-8,-12,/
Cc1ccc(S(=O)(=O)N[C@@H]2CC[C@H](CC(=O)N3CCc4ccccc4C3)O[C@H]2CO)cc1,/,/,/,-3,/
CCOC(=O)c1ccc(NC(=O)Cn2nc(C)c3ccccc3c2=O)cc1,1,9,-4,1,-7
COc1ccc(NC(=O)N(C)C[C@@H]2OCCCC[C@@H](C)Oc3ccc(NC(=O)c4ccccc4)cc3C(=O)N([C@H](C)CO)C[C@@H]2C)cc1,/,/,/,-5,/
